KCNQ2 block – rat KCNQ2 potassium channel inhibitors, primary screen, cell-based, CHO-K1, FluxOR thallium flux, B-score | Potassium voltage-gated channel subfamily KQT member 2 (Rattus norvegicus), O88943 | 20 min; hits give low values | B-score at 10 µM | 1.1% of 310,000 active;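 active = fluorescence ratio B-score at most minus 3 library SDs, with starting brightness B-score within 2 library SDs, cut at about -5.5 in these data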
KCNQ2 enhance – potentiators of rat KCNQ2 potassium channel; B-score at 10 µM; CHO-K1 KCNQ2, FluxOR thallium flux fluorescence; hits give high values; 0.54% of 310,000 active; Potassium voltage-gated channel subfamily KQT member 2 (Rattus norvegicus), O88943;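 active = fluorescence ratio B-score at least 3 SD of library B-scores, with initial fluorescence B-score within 3 of them, cut at about 5.3 in these data; same plate scores as AID 2156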;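 also: B-score of peak minus minimum over baseline fluorescence ratio after K+ and Tl+ stimulus; positive B-score means potentiation of KCNQ2 with more thallium influx and brighter signal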
KCNQ2 inh conf – rat KCNQ2 potassium channel inhibitors, confirmation, cell-based, thallium flux. shares compounds with KCNQ2 block. 57% of 1,000 active. KCNQ2-expressing cells, inhibition; hits give low values. activity change, negative = inhibition, % at 10 µM;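 also: 0% = vehicle wells and values are ratio percent relative to vehicle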
KCNQ1 spec – human KCNQ1 channel inhibition, counter-screen for KCNQ2 inhibitor project, cell-based, FluxOR thallium flux. shares compounds with KCNQ2 block. KCNQ1-expressing cells, FluxOR thallium flux fluorescence; hits give low values. activity change, negative = inhibition, % at 10 µM. 15% of 1,000 active. AID 493026, 2011;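 active = activity change at least 3 SD of negative controls below their mean in both duplicate wells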;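 also: CHO cells stably transfected with KCNQ1 and depolarized by potassium stimulus; peak minus minimum fluorescence over baseline after thallium addition; 0% = vehicle negative control and -100% = blank without thallium stimulus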
CHO parental ctr – thallium flux change in parental CHO cells, counter-screen for KCNQ2 inhibitor project. activity change, % at 10 µM. shares compounds with KCNQ2 block. 14% of 1,000 active. hits give low values;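 also: 0% = vehicle negative controls with stimulus buffer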
KCNQ2 inh confirm – rat KCNQ2 channel inhibitors, confirmation, cell-based, automated patch clamp, single concentration | AID 588531, 2011 | shares compounds with KCNQ2 block | calls only at 10 µM | 49% of 550 active | KCNQ2-expressing cells, automated patch clamp current
Kir21 conf inh – mouse Kir2.1 channel blockers, retest, confirmation, cell-based, FluxOR thallium flux, duplicate | shares compounds with KCNQ2 enhance | Kir2.1-expressing cells, FluxOR thallium flux fluorescence; hits give low values | Tl flux remaining, % of negative control (hits give low values), % at 10 µM | 41% of 2,300 active | AID 2032, 2009;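 active = Primary-screen hit whose thallium flux fell at least 3 control SD below untreated wells in both duplicates, with normal baseline fluorescence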;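 also: 0% = blank wells without stimulus and 100% = stimulated no-compound controls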
Target sequence (P35561 whole entry, looked up): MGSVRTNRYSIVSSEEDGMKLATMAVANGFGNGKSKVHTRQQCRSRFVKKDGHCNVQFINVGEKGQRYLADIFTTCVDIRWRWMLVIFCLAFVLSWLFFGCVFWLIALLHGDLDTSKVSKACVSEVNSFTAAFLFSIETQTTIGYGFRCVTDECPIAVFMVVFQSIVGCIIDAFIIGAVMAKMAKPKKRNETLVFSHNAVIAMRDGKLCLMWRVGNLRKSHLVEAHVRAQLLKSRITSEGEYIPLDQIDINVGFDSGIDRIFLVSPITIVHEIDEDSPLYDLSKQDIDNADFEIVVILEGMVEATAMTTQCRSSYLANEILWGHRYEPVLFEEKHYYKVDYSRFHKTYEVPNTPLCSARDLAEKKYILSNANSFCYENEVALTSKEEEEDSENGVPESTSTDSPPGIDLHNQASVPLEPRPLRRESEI
HEK293 Tl flux – counter-screen for Kir2.1 inhibitors: effect in parental HEK293 cells. shares compounds with KCNQ2 enhance. FluxOR thallium flux fluorescence; 0% = unstimulated blank wells. FluxOR signal as % of negative control (100 = no effect), % at 10 µM. 19% of 2,300 active. AID 2105;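 active = dye signal at least 3 control SD above or below untreated wells in both duplicates, raw fluorescence within 3, either direction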;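 also: percent is based on the flux ratio of peak minus minimum fluorescence over baseline F0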
Active calls of the source: *; i = inactive; . = not tested or not shown; + = active, no number. Most compounds without a hit are left out; they make up all but 1.6% or so of the library. Unless noted, no rule for the calls is given here.

SMILES | KCNQ2 block | KCNQ2 enhance | KCNQ2 inh conf | KCNQ1 spec | CHO parental ctr | others
O=C(N/N=C/c1ccc(OC(F)F)cc1OC(F)F)c1cccc(S(=O)(=O)N2CCOCC2)c1 | i | 0.94 | . | . | .
CN1CCN(c2ccccc2NC(=O)Cc2ccc(Cl)cc2)CC1 | i | 1.9 | . | . | .
CCOC(=O)CCNC(=O)c1ccc2nc(C3CCCCC3)oc2c1 | i | 2 | . | . | .
O=S(=O)(c1ccc(Cl)s1)N1CCC(Cc2ccccc2)CC1 | -7.4* | -7.4 | i | i | i
CC[C@@H](C)[C@H](CNC)NC[C@@H](Cc1cccc2ccccc12)NCCc1cccc(C(F)(F)F)c1 | -8.5* | -8.5 | -29%* | i | i | KCNQ2 inh confirm=i;Kir21 conf inh=22%*;HEK293 Tl flux=i
CC1CCC(C(C)C)C(OC(=O)Cn2nnc3c(cnn3-c3ccccc3)c2=O)C1 (configuration not stated) | -7.3* | -7.3 | -27%* | i | i
O=C(Nc1ccccc1NC(=O)c1csnn1)c1csnn1 | i | . | . | . | .
O=C(OCCN1C(=O)c2ccccc2C1=O)C1CCN(S(=O)(=O)c2cccs2)CC1 | i | 0.1 | . | . | .
CCOC(=O)Cc1csc(NC(=O)CSc2ncnc3c2cnn3-c2ccccc2Cl)n1 | i | 1.1 | . | . | .
COc1ccc(N2CCN(C(=O)c3ccccc3NC(=O)c3ccccc3)CC2)cc1 | i | . | . | . | .
CCC(C)(C)c1ccc(OCCCC[n+]2cccc(C)c2)c(C(C)(C)CC)c1 | -8.4* | -8.4 | i | i | i | Kir21 conf inh=33%*;HEK293 Tl flux=i
N=c1c2c(-c3ccccc3)c(-c3ccccc3)n(Cc3ccccc3)c2ncn1CCO | -7.5* | -7.5 | i | i | i | Kir21 conf inh=38%*;HEK293 Tl flux=63%*
c1ccc(C2C/C(=N\N3CCOCC3)c3ccccc3O2)cc1 (configuration not stated) | i | . | . | . | .
COc1ccc(OCCNC2CCCC2)cc1 | i | 1.1 | . | . | .
CCc1cccc(N(C(=O)c2csnn2)C(C(=O)NC(C)(C)C)c2ccncc2)c1 (configuration not stated) | i | 0.9 | . | . | .
CC(C)Cn1cnc2c(c(-c3ccccc3)c(-c3ccccc3)n2Cc2ccco2)c1=N | -10* | -10 | i | i | i | Kir21 conf inh=i;HEK293 Tl flux=134%*
CCc1cc(=O)[nH]c(SCC(=O)N2CCC(Cc3ccccc3)CC2)n1 | i | 0.88 | . | . | .
COc1cc2c(cc1OC)C(C)N(C(=O)C(NC(=O)c1ccccc1)C(C)C)CC2 (configuration not stated) | i | 0.64 | . | . | .
CCOC(=O)c1cnc2c(OC)cccc2c1N1CCN(c2ccccc2OC)CC1 | -12* | -12 | -30%* | i | i | KCNQ2 inh confirm=i
Cc1cc(=O)c2cc(Br)ccc2[nH]1 | i | . | . | . | .
Cc1nc(N2CCN(Cc3ccc4c(c3)OCO4)CC2)nc2c1C(=O)CC(c1ccco1)C2 (configuration not stated) | i | . | . | . | .
Cc1ccc(C(=O)NCCN2C3=NC[C@H](Cc4ccc(O)cc4)N3C[C@H]2Cc2ccc(O)cc2)cc1Br | i | 0.05 | . | . | .
COc1cccc(NC(=S)/C(=C(\[O-])c2ccc([N+](=O)[O-])cc2)[n+]2ccccc2)c1 | i | . | . | . | .
CCc1c(C)nc2cc(-c3cc(OC)cc(OC)c3)nn2c1N1CCCC1 | i | 0.09 | . | . | .
CCn1c(=O)c(C(=O)NC(C)c2ccccc2)c(O)c2ccccc21 (configuration not stated) | i | . | . | . | .
SMILES | KCNQ2 block | KCNQ2 enhance | KCNQ2 inh conf | KCNQ1 spec | CHO parental ctr | others
Cc1ccc2c(c1)Oc1ccccc1C=C2C(=O)O | i | . | . | . | .
COc1cccc(CNCC(O)(c2ccc(Cl)cc2)c2ccc(Cl)cc2)c1 | i | . | . | . | .
O=C(NC1CC1)C1=C[C@H](c2csc3ccccc23)C[C@H](OCc2ccc(CO)cc2)O1 | i | . | . | . | .
CC(C)(C)c1ccccc1OCCOCCNCc1ccccc1 | i | . | . | . | .
CCN(Cc1ccccc1)C(=O)CCS(=O)(=O)c1ccc2c(c1)CCN2C(C)=O | i | 1.6 | . | . | .
CCCc1nnc(NC(=O)CCC(=O)N2CCC(Cc3ccccc3)CC2)s1 | i | 1 | . | . | .
COc1ccc(CNCc2ccc3ccccc3c2)c(OC)c1 | i | 4.5 | . | . | . | Kir21 conf inh=24%*;HEK293 Tl flux=i
O=C(COC(=O)C1CCCCC1C(=O)N1CCc2ccccc21)NCc1ccco1 (configuration not stated) | i | . | . | . | .
CC(C)=CCc1c(O)ccc2c1OC(c1ccc(O)c(O)c1)CC2=O (configuration not stated) | -8.7* | -8.7 | i | i | i | Kir21 conf inh=54%*;HEK293 Tl flux=i
COc1ccc(CCNC(=O)CSc2ccccn2)cc1OC | i | 0.58 | . | . | .
CC(=O)N1N=C(c2ccccc2O)CC1c1cccs1 (configuration not stated) | i | 0.03 | . | . | .
O=C(CN1CCN(S(=O)(=O)c2ccc(F)cc2)CC1)NC1CCCC1 | i | 2 | . | . | .
NC(N)=N/N=C/c1ccc(OCc2ccc(Cl)cc2)cc1 | -9.6* | -9.6 | -37%* | i | i | KCNQ2 inh confirm=+;Kir21 conf inh=i;HEK293 Tl flux=76%*
Cc1ccc(C)c(NC(=O)COc2cccc3c2CCN(Cc2ccccc2C)C3=O)c1 | i | . | . | . | .
CCOc1cc(/C=N/N=C(N)N)ccc1OCc1ccc(Cl)cc1 | -10* | -10 | i | i | i | Kir21 conf inh=62%*;HEK293 Tl flux=i
O=C(N1CCN(c2ccccc2F)CC1)C12CC3CC(CC(C3)C1)C2 | -7.6* | -7.6 | -26%* | i | i | KCNQ2 inh confirm=+
CCS(=O)(=O)c1ccc2oc(SCC(=O)Nc3ccc(OC)cc3OC)nc2c1 | i | 0.67 | . | . | .
COc1ccc(CNCC(O)(c2ccc(Cl)cc2)c2ccc(Cl)cc2)cc1 | -7.7* | -7.7 | i | i | i
CCOC(=O)C(NC(=O)c1ccc(Cl)cc1Cl)(Nc1ccc(C)cc1)C(F)(F)F (configuration not stated) | -8.5* | -8.5 | i | i | i

High-throughput results deposited in PubChem BioAssay by Johns Hopkins Ion Channel Center.
